Consider 39 molecules from PubChem BioAssay (NCI).

The structures appear in SMILES notation. Compounds without any hit were thinned out: in the full panel of roughly 83,000, 20% have a hit.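 The test compound was applied at a single concentration to cells in 96-well plates for 48 hours, and percent growth was recorded.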 A number with no mark means an inactive call. Activity calls are given as the source filed them. The calls were made as follows: active = growth percent below 10; inactive = the rest.

The test system of one assay is 786-0 renal. As to the kind of experiment: NCI-60 one-dose screen, 48 h (100 = growth as untreated, 0 = no growth, -100 = all killed). Particulars: 10 µM unless noted.
On to `COc1ccc(/C(C)=N/NS(=O)(=O)c2ccc(C)cc2)cc1OC`, for which the growth is 102%.
Same read-out and setting: under `C[C@@H]1C(=O)N(C[C@@H](Cc2ccccc2)NC(=O)OCc2ccccc2)[C@]1(Cc1ccccc1)C(=O)OCc1ccccc1` stands 52.9%.
The same measure, in the same setting: under `NC(=Nc1ccc(N)cc1)C(N)=Nc1ccc(N)cc1` stands 99.6%; under `N#Cc1c(NC(=O)c2ccccc2I)sc2c1CCCC2`, 52.2%; under `Cc1ccc(Nc2ccc(Nc3ccc(C)cc3S(=O)(=O)O)c3c2C(=O)c2ccccc2C3=O)c(S(=O)(=O)O)c1`, 111%.
Still for that read-out and setting: the same measure for `C=C1C(=O)O[C@H]2[C@H]1CC/C(Cn1cc(CNCCc3c[nH]c4ccc(Cl)cc34)nn1)=C\CC[C@@]1(C)O[C@@H]21`: 67.4%; for `Cn1cc(Nc2nccc(-c3ccc(N4CCCC4)c(C#N)c3)n2)cn1`: 42.7%.
Take `CSc1ncc(C)c(Nc2ccc(Cl)cc2)n1`: the growth is 91.9%.
Still for that read-out and setting: under `COc1cc(/C=C2\C=C(c3ccccc3)N(CCc3ccccc3)C2=O)cc(OC)c1OC` stands 11.7%; under `O=c1cc(-c2ccc(OCc3ccccc3)cc2)oc2c(I)c(OCc3ccccc3)cc(OCc3ccccc3)c12`, 96.8%.
Still for that read-out and setting: under `CC(=O)Nc1nccs1` stands 107%; under `N[C@H]1CCC[C@@H]1NCCCCN1C(=O)c2cccc3cccc(c23)C1=O`, 54.8%; under `N=C(N)c1ccc(-c2ccc(-c3ccc(Cl)cc3Cl)o2)nc1`, -22% (active).
The same measure, in the same setting: under `O=C1N/C(=N/O)S/C1=C/c1cn(-c2ccccc2)nc1-c1ccccc1` stands 83.7%; under `C[C@@H]1CC[C@@H]2[C@@H]1[C@H](OC(=O)c1ccc3ccccc3c1)[C@]1(C3CCCCC3)C[C@@H](OC(=O)CO)[C@@]2(C)O1`, -7.27% (active); under `CN(C)c1ccc(C#Cc2c(F)cccc2Cl)cc1`, 112%.
In the case of `CCCN1CCN(c2ccc3nc(-c4ccc5nc(-c6cc(OC)c(OC)c(OC)c6)[nH]c5c4)[nH]c3c2)CC1`, the growth was 77.3%.
Still for that read-out and setting: under `O=C(NCCOCCOCCOCCNC(=O)c1cc2c(o1)C(=O)c1ccccc1C2=O)NC12CC3CC(CC(C3)C1)C2` stands 3.51% (active); under `COc1cc2c(cc1OC)-c1ccc3cc4c(cc3c1N(CCN(C)C)C2)OCO4`, -87.7% (active); under `O=C(NC(=S)Nc1ccc(-c2nc3ccccc3[nH]2)cc1)c1ccc2ccccc2c1`, -67.5% (active).
On the same count and under the same terms, under `CC[C@@H](C[C@H](CCO)c1ccccc1)c1cc2ccccc2o1` stands 91%.
Same read-out and setting: the same measure for `NC(N)=N/N=C/c1ccc(Br)cc1`: -38.3% (active).
For `CN(C)CCOC(=O)Nc1ccc(Cl)cc1`, the growth is 94.2%.
Turning to `O=C(/C=C/C12c3ccccc3C(c3ccccc31)C1C(=O)N(c3ccc(Cl)cc3)C(=O)C12)c1ccccn1` (stereo not drawn), the growth was -60.7% (active).
As to `OC(c1cccc(OCc2ccccc2)c1)c1nnc(-c2ccccc2)o1` (stereo not drawn), the growth was 100%.
In the case of `O=C1N(c2ccccc2)C(=S)N[C@]12[C@H](c1ccccc1)C1CCCN1[C@]21C(=O)NC2C=CC(Cl)=C[C@H]21` (stereo partly drawn), the growth was 97%.
The same measure, in the same setting: under `COC(=O)/C(=C\c1ccc(OC)cc1)C(=O)N1c2ccccc2Sc2ccccc21` stands 70.5%; under `Cc1ccc(S(=O)(=O)Nc2sccc2-c2nc(-c3ccccc3)no2)cc1`, 94.5%.
Still for that read-out and setting: the same measure for `CCNCCNc1cc(-c2ccc(C(F)(F)F)cc2)c(C#N)c2nc3cc(Cl)c(Cl)cc3n12`: -78% (active); for `COc1ccc(/C=C(\C#N)n2nnc3ccccc32)cc1`: 7.4% (active); for `CC(C)n1nc(C#Cc2cccc3cc(-c4cccc(C(F)(F)F)c4)ncc23)c2c(N)ncnc21`: 89%.
Still for that read-out and setting: under `COC(=O)CNC(=O)C(=O)c1c(O)c(O)c(C(C)C)c2cc(C)c(-c3c(C)cc4c(C(C)C)c(O)c(O)c(C(=O)C(=O)NCC(=O)OC)c4c3O)c(O)c12` stands 33.9%; under `NC(=O)c1c(NC(=O)c2ccc(C(F)(F)F)cc2Cl)sc2c1CCC(=O)C2`, 17.1%; under `C[C@@H](C[C@H](CCOCc1cccnc1)c1ccccc1)c1cc2ccccc2o1`, 93.8%.
As to `CCn1c(Sc2nnc(Nc3ccccc3)s2)nc2c1c(=O)n(C)c(=O)n2C`, the growth is 93.2%.
The same measure, in the same setting: the same measure for `Cc1cc(Cl)nc(N(CCCNc2ccnc3cc(Cl)ccc23)Cc2ccccn2)n1`: 47.4%; for `OC(CBr)c1ccnc2ccccc12` (stereo not drawn): 99.1%.
On the same count and under the same terms, under `COc1cc(C2C=C(c3cccc(NC(C)=O)c3)Nc3ncnn32)cc(OC)c1OC` (stereo not drawn) stands 50.1%; under `CCCCOC(=O)c1ccc(NC(=O)C(C)N2CCOCC2)cc1` (stereo not drawn), 99.1%.

The next assay deals with DU-145 prostate. The description is as above. Particulars: 10 µM unless noted.
With `COc1ccc(/C(C)=N/NS(=O)(=O)c2ccc(C)cc2)cc1OC`, the growth was 118%.
With `C[C@@H]1C(=O)N(C[C@@H](Cc2ccccc2)NC(=O)OCc2ccccc2)[C@]1(Cc1ccccc1)C(=O)OCc1ccccc1`, the growth is 78.3%.
For the molecule `NC(=Nc1ccc(N)cc1)C(N)=Nc1ccc(N)cc1`, the growth is 106%.
Same read-out and setting: under `N#Cc1c(NC(=O)c2ccccc2I)sc2c1CCCC2` stands 62.9%; under `Cc1ccc(Nc2ccc(Nc3ccc(C)cc3S(=O)(=O)O)c3c2C(=O)c2ccccc2C3=O)c(S(=O)(=O)O)c1`, 102%.
Regarding `C=C1C(=O)O[C@H]2[C@H]1CC/C(Cn1cc(CNCCc3c[nH]c4ccc(Cl)cc34)nn1)=C\CC[C@@]1(C)O[C@@H]21`, the growth is 83.6%.
The same measure, in the same setting: the same measure for `Cn1cc(Nc2nccc(-c3ccc(N4CCCC4)c(C#N)c3)n2)cn1`: 55.7%; for `CSc1ncc(C)c(Nc2ccc(Cl)cc2)n1`: 102%; for `COc1cc(/C=C2\C=C(c3ccccc3)N(CCc3ccccc3)C2=O)cc(OC)c1OC`: 73.8%.
Same read-out and setting: the same measure for `O=c1cc(-c2ccc(OCc3ccccc3)cc2)oc2c(I)c(OCc3ccccc3)cc(OCc3ccccc3)c12`: 105%.
Turning to `CC(=O)Nc1nccs1`, the growth was 107%.
On the same count and under the same terms, under `N[C@H]1CCC[C@@H]1NCCCCN1C(=O)c2cccc3cccc(c23)C1=O` stands 43.4%; under `N=C(N)c1ccc(-c2ccc(-c3ccc(Cl)cc3Cl)o2)nc1`, 24.1%; under `O=C1N/C(=N/O)S/C1=C/c1cn(-c2ccccc2)nc1-c1ccccc1`, 102%.
On the same count and under the same terms, the same measure for `C[C@@H]1CC[C@@H]2[C@@H]1[C@H](OC(=O)c1ccc3ccccc3c1)[C@]1(C3CCCCC3)C[C@@H](OC(=O)CO)[C@@]2(C)O1`: 72.1%; for `CN(C)c1ccc(C#Cc2c(F)cccc2Cl)cc1`: 101%.
Turning to `CCCN1CCN(c2ccc3nc(-c4ccc5nc(-c6cc(OC)c(OC)c(OC)c6)[nH]c5c4)[nH]c3c2)CC1`, the growth was 109%.
In the case of `O=C(NCCOCCOCCOCCNC(=O)c1cc2c(o1)C(=O)c1ccccc1C2=O)NC12CC3CC(CC(C3)C1)C2`, the growth was -96% (active).
On the same count and under the same terms, under `COc1cc2c(cc1OC)-c1ccc3cc4c(cc3c1N(CCN(C)C)C2)OCO4` stands 6.23% (active); under `O=C(NC(=S)Nc1ccc(-c2nc3ccccc3[nH]2)cc1)c1ccc2ccccc2c1`, 18.8%; under `CC[C@@H](C[C@H](CCO)c1ccccc1)c1cc2ccccc2o1`, 97.9%.
Same read-out and setting: under `NC(N)=N/N=C/c1ccc(Br)cc1` stands 80%; under `CN(C)CCOC(=O)Nc1ccc(Cl)cc1`, 110%.
In the case of `O=C(/C=C/C12c3ccccc3C(c3ccccc31)C1C(=O)N(c3ccc(Cl)cc3)C(=O)C12)c1ccccn1` (stereo not drawn), the growth is -86.5% (active).
Still for that read-out and setting: under `OC(c1cccc(OCc2ccccc2)c1)c1nnc(-c2ccccc2)o1` (stereo not drawn) stands 107%; under `O=C1N(c2ccccc2)C(=S)N[C@]12[C@H](c1ccccc1)C1CCCN1[C@]21C(=O)NC2C=CC(Cl)=C[C@H]21` (stereo partly drawn), 103%; under `COC(=O)/C(=C\c1ccc(OC)cc1)C(=O)N1c2ccccc2Sc2ccccc21`, 78.5%.
With `Cc1ccc(S(=O)(=O)Nc2sccc2-c2nc(-c3ccccc3)no2)cc1`, the growth was 105%.
Still for that read-out and setting: under `CCNCCNc1cc(-c2ccc(C(F)(F)F)cc2)c(C#N)c2nc3cc(Cl)c(Cl)cc3n12` stands -93% (active).
Same read-out and setting: the same measure for `COc1ccc(/C=C(\C#N)n2nnc3ccccc32)cc1`: -5.07% (active).
On the same count and under the same terms, under `CC(C)n1nc(C#Cc2cccc3cc(-c4cccc(C(F)(F)F)c4)ncc23)c2c(N)ncnc21` stands 89.4%; under `COC(=O)CNC(=O)C(=O)c1c(O)c(O)c(C(C)C)c2cc(C)c(-c3c(C)cc4c(C(C)C)c(O)c(O)c(C(=O)C(=O)NCC(=O)OC)c4c3O)c(O)c12`, 24.9%.
Regarding `NC(=O)c1c(NC(=O)c2ccc(C(F)(F)F)cc2Cl)sc2c1CCC(=O)C2`, the growth is 18.9%.
Still for that read-out and setting: the same measure for `C[C@@H](C[C@H](CCOCc1cccnc1)c1ccccc1)c1cc2ccccc2o1`: 98.7%.
Take `CCn1c(Sc2nnc(Nc3ccccc3)s2)nc2c1c(=O)n(C)c(=O)n2C`: the growth was 113%.
For `Cc1cc(Cl)nc(N(CCCNc2ccnc3cc(Cl)ccc23)Cc2ccccn2)n1`, the growth was 66.2%.
Turning to `OC(CBr)c1ccnc2ccccc12` (stereo not drawn), the growth is 109%.
The same measure, in the same setting: the same measure for `COc1cc(C2C=C(c3cccc(NC(C)=O)c3)Nc3ncnn32)cc(OC)c1OC` (stereo not drawn): 2.4% (active); for `CCCCOC(=O)c1ccc(NC(=O)C(C)N2CCOCC2)cc1` (stereo not drawn): 107%.
